Source: PubChem BioAssay AID1159580 (chemical genetic matrix, 2015)
Several values for one entry are separate records, joined by “and”; a condition that tells them apart may be missing. Equal entries are not always repeated. About 2,000 (36%) of roughly 5,500 compounds were called active. Roughly 18% stayed inconclusive and do not appear here. No stated cut-off is given here; in the data, active means normalized growth mostly below about 0.91 (no sharp cut-off); inconclusive means no clear call, values can overlap the other calls; inactive means mostly above about 0.92. Some of the results follow.

Test: chemical genetic growth profiling, strain panel (AID 1159580);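 further: tested at 20 µM; growth read once vehicle control cultures reached saturation at 30 °C; 1 = growth at the plate median or of vehicle wells; lower values mean less growth of the strain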
Settings: S. cerevisiae deletion strains, growth OD

Measured: normalized growth

COC(=O)C[C@H]1C2(C)CC34OC5(C)O[C@@]6([C@H](OC)C(OC(=O)C(C)C)[C@]7(C)C(/C(=C(/OC)C(C)C)C(=O)O[C@H]7c7ccoc7)[C@@]6(O5)[C@H](OC)[C@@]3(OC)C2OC(C)=O)[C@]14C (stereo partly specified)
inactive: locus YAL013W, strain DEP1, active compounds read low 1.02 | locus YAL021C, strain ccr4, active compounds read low 1 | locus YAL026C, strain drs2, active compounds read low 0.994 | locus YAL030W, strain snc1, active compounds read low 0.984 | locus YBL061C, strain skt5, active compounds read low 0.962 | locus YBR009C, strain hhf1, active compounds read low 0.965 | locus YBR021W, strain FUR4, active compounds read low 1.02 | locus YBR023C, strain chs3, active compounds read low 0.994 | locus YBR171W, strain sec66, active compounds read low 0.989 | locus YBR229C, strain ROT2, active compounds read low 1.01 | locus YBR231C, strain swc5, active compounds read low 0.979 | locus YBR279W, strain paf1, active compounds read low 0.985 | locus YCL011C, strain gbp2, active compounds read low 0.975 | locus YCL016C, strain dcc1, active compounds read low 0.976 | locus YCL029C, strain bik1, active compounds read low 1.03 | locus YCL069W, strain vba3, active compounds read low 0.983 | locus YCR088W, strain abp1, active compounds read low 0.989 | locus YDL005C, strain med2, active compounds read low 0.972 | locus YDL035C, strain GPR1, active compounds read low 1.03 | locus YDL040C, strain nat1, active compounds read low 0.984 | locus YDL074C, strain BRE1, active compounds read low 1.04 | locus YDL101C, strain DUN1, active compounds read low 1.02 | locus YDL134C, strain PPH21, active compounds read low 1.01 | locus YDL185W, strain tfp1, active compounds read low 1.02 | locus YDL192W, strain arf1, active compounds read low 1.03 | locus YDR001C, strain nth1, active compounds read low 0.974 | locus YDR069C, strain doa4, active compounds read low 0.96 | locus YDR101C, strain arx1, active compounds read low 1.02 | locus YDR137W, strain rgp1, active compounds read low 0.95 | locus YDR159W, strain sac3, active compounds read low 1 | locus YDR162C, strain NBP2, active compounds read low 1.02 | locus YDR195W, strain ref2 0.986 | locus YDR297W, strain sur2, active compounds read low 0.967 | locus YDR318W, strain mcm21, active compounds read low 1.03 | locus YDR334W, strain swr1, active compounds read low 0.965 | locus YDR335W, strain msn5, active compounds read low 0.97 | locus YDR388W, active compounds read low 1.02 | locus YDR392W, strain spt3, active compounds read low 0.992 | locus YDR502C, strain sam2, active compounds read low 1 | locus YEL003W, strain gim4, active compounds read low 0.976 | locus YEL037C, strain rad23, active compounds read low 0.99 | locus YEL061C, strain CIN8 (second series), active compounds read low 0.978 | locus YER015W, strain faa2, active compounds read low 0.978 | locus YER016W, strain bim1, active compounds read low 0.98 | locus YER110C, active compounds read low 1.02 | locus YER111C, strain swi4, active compounds read low 0.969 | locus YER155C, strain BEM2 (second series), active compounds read low 0.967 | locus YER155C, strain BEM2, active compounds read low 1 | locus YER167W, strain BCK2, active compounds read low 1.02 | locus YFR010W, strain ubp6, active compounds read low 0.992 | locus YGL078C, strain dbp3, active compounds read low 0.994 | locus YGL086W, strain mad1, active compounds read low 1.01 | locus YGL167C, strain pmr1, active compounds read low 0.992 | locus YGL173C, strain kem1, active compounds read low 0.985 | locus YGL227W, strain vid30, active compounds read low 0.979 | locus YGL240W, strain doc1, active compounds read low 0.965 | locus YGL248W, strain PDE1, active compounds read low 1.01 | locus YGL253W, strain hxk2, active compounds read low 0.983 | locus YGR135W, strain pre9, active compounds read low 1.02 | locus YGR229C, strain SMI1, active compounds read low 0.998 | locus YGR252W, strain gcn5, active compounds read low 0.994 | locus YHR013C, strain ard1, active compounds read low 0.943 | locus YHR027C, strain rpn1, active compounds read low 0.994 | locus YHR030C, strain SLT2, active compounds read low 0.969 | locus YHR079C, strain IRE1 (second series), active compounds read low 1 | locus YHR079C, strain IRE1, active compounds read low 1 | locus YHR094C, strain hxt1, active compounds read low 1.01 | locus YHR129C, strain ARP1, active compounds read low 1.02 | locus YHR142W, strain chs7, active compounds read low 0.97 | locus YHR200W, strain rpn10, active compounds read low 1.02 | locus YIL066C, strain RNR3, active compounds read low 1.04 | locus YIL073C, strain SPO22, active compounds read low 1.02 | locus YIL125W, strain kgd1, active compounds read low 1.01 | locus YIR030C, strain dcg1, active compounds read low 1.02 | locus YJL092W, strain hpr5, active compounds read low 0.973 | locus YJL095W, strain BCK1 (second series), active compounds read low 0.995 | locus YJL095W, strain BCK1, active compounds read low 0.995 and 0.969 | locus YJL115W, strain asf1, active compounds read low 0.967 | locus YJL129C, strain trk1, active compounds read low 0.944 | locus YJL134W, strain LCB3, active compounds read low 1.01 | locus YJL154C, strain vps35, active compounds read low 0.981 | locus YJL164C, strain tpk1, active compounds read low 1.01 | locus YJL166W, strain qcr8, active compounds read low 0.99 | locus YJL168C, strain set2, active compounds read low 1.01 | locus YJL187C, strain SWE1 (second series), active compounds read low 1.01 | locus YJR043C, strain POL32, active compounds read low 1.03 | locus YJR066W, strain TOR1, active compounds read low 0.884 | locus YKL009W, strain mrt4, active compounds read low 0.959 | locus YKL068W, active compounds read low 0.998 | locus YKL085W, strain MDH1 (second series), active compounds read low 1.01 | locus YKL085W, strain MDH1, active compounds read low 1.01 | locus YKL160W, strain elf1, active compounds read low 0.987 | locus YKR001C, strain vps1, active compounds read low 0.992 | locus YKR026C, strain gcn3, active compounds read low 0.983 | locus YKR091W, strain srl3, active compounds read low 0.984 | locus YLL001W, strain dnm1, active compounds read low 0.973 | locus YLL026W, active compounds read low 0.978 | locus YLL041C, strain sdh2, active compounds read low 0.987 | locus YLR027C, strain aat2, active compounds read low 0.974 | locus YLR039C, strain RIC1, active compounds read low 0.908 | locus YLR058C, strain SHM2, active compounds read low 1.01 | locus YLR102C, strain apc9, active compounds read low 1 | locus YLR113W, strain HOG1, active compounds read low 1.01 | locus YLR221C, strain rsa3, active compounds read low 0.976 | locus YLR258W, strain gsy2, active compounds read low 0.996 | locus YLR262C, strain YPT6 (second series), active compounds read low 0.997 | locus YLR262C, strain YPT6, active compounds read low 0.754 | locus YLR268W, strain sec22, active compounds read low 1.03 | locus YLR320W, strain mms22, active compounds read low 0.988 | locus YLR342W, strain FKS1 (second series), active compounds read low 0.987 | locus YLR342W, strain FKS1, active compounds read low 0.982 | locus YLR357W, strain rsc2, active compounds read low 1.01 | locus YLR370C, strain arc18, active compounds read low 0.971 | locus YLR371W, strain rom2, active compounds read low 1.04 | locus YLR384C, strain iki3, active compounds read low 0.984 | locus YLR418C, strain cdc73, active compounds read low 1.04 | locus YML016C, strain PPZ1, active compounds read low 1.01 | locus YML032C, strain rad52, active compounds read low 1 | locus YML120C, strain ndi1, active compounds read low 0.982 | locus YML124C, strain tub3, active compounds read low 1.01 | locus YMR058W, strain fet3, active compounds read low 0.97 | locus YMR078C, strain ctf18, active compounds read low 1.01 | locus YMR125W, strain sto1, active compounds read low 0.986 | locus YMR129W, active compounds read low 0.986 | locus YMR205C, strain PFK2, active compounds read low 1 | locus YMR223W, strain ubp8, active compounds read low 1.01 | locus YMR231W, strain pep5, active compounds read low 0.975 | locus YMR307W, strain GAS1, active compounds read low 1.23 | locus YNL067W, strain RPL9B, active compounds read low 1.01 | locus YNL071W, strain lat1, active compounds read low 0.989 | locus YNL153C, strain GIM3, active compounds read low 1.03 | locus YNL183C, strain NPR1, active compounds read low 0.935 | locus YNL209W, strain ssb2, active compounds read low 0.985 | locus YNL233W, strain BNI4, active compounds read low 1.04 | locus YNL248C, strain rpa49, active compounds read low 0.977 | locus YNL250W, strain rad50, active compounds read low 1.04 | locus YNL271C, strain bni1, active compounds read low 1.02 | locus YNL298W, strain CLA4, active compounds read low 1 | locus YNL307C, strain MCK1, active compounds read low 1.02 | locus YNL322C, strain KRE1 (second series), active compounds read low 0.972 | locus YNL322C, strain KRE1, active compounds read low 1.01 | locus YNR049C, strain mso1, active compounds read low 0.96 | locus YNR052C, strain pop2, active compounds read low 1.03 | locus YOL006C, strain TOP1, active compounds read low 1.06 | locus YOL012C, strain htz1 0.933 | locus YOL147C, strain pex11, active compounds read low 1.02 | locus YOR001W, strain rrp6, active compounds read low 0.967 | locus YOR061W, strain CKA2, active compounds read low 1.04 | locus YOR069W, strain VPS5, active compounds read low 1.01 | locus YOR070C, strain gyp1, active compounds read low 1.01 | locus YOR080W, strain dia2, active compounds read low 0.964 | locus YOR083W, strain WHI5, active compounds read low 0.993 | locus YOR106W, strain vam3, active compounds read low 0.953 | locus YOR136W, strain idh2, active compounds read low 1 | locus YOR144C, strain elg1, active compounds read low 1.01 | locus YOR184W, strain ser1, active compounds read low 1.04 | locus YOR231W, strain MKK1, active compounds read low 0.955 | locus YOR265W, strain rbl2, active compounds read low 0.994 | locus YOR270C, strain vph1, active compounds read low 0.866 | locus YOR290C, strain snf2, active compounds read low 0.962 | locus YOR316C, strain cot1, active compounds read low 1 | locus YPL051W, strain arl3, active compounds read low 1 | locus YPL078C, strain atp4, active compounds read low 0.964 | locus YPL106C, strain sse1, active compounds read low 1.02 | locus YPL240C, strain hsp82, active compounds read low 0.988 | locus YPL256C, strain CLN2, active compounds read low 0.966 | locus YPR119W, strain clb2, active compounds read low 1 | locus YPR141C, strain kar3, active compounds read low 1.02 | locus YPR163C, strain tif3, active compounds read low 1.02 | locus YPR167C, strain met16, active compounds read low 1.01 | strain wtn01, active compounds read low 0.995
